From PubChem BioAssay AID1159580 (chemical genetic matrix, 2015)
The whole screen tested about 5,500 compounds, of which about 2,000 (36%) were called active. About 18% were inconclusive and are not listed. Rule as the data show it: active = normalized growth mostly below about 0.91 (no sharp cut-off); inconclusive = no clear call, values can overlap the other calls; inactive = mostly above about 0.92. This is one part of the list.

Test: chemical genetic growth profiling, strain panel (AID 1159580);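 also: tested at 20 µM; growth read once vehicle control cultures reached saturation at 30 °C; 1 = growth at the plate median or of vehicle wells; lower values mean less growth of the strain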
Settings: growth OD

Measured: normalized growth

Cc1cc(=O)n(-c2ccccc2)n1C
inactive: S. cerevisiae deletion strains, locus YJR066W, strain TOR1, hits give low values 0.984 | S. cerevisiae deletion strains, locus YJR075W, strain HOC1, hits give low values 1 | S. cerevisiae deletion strains, locus YKL009W, strain mrt4, hits give low values 1 | S. cerevisiae deletion strains, locus YKL068W, hits give low values 1 | S. cerevisiae deletion strains, locus YKL085W, strain MDH1 (second series), hits give low values 0.987 | S. cerevisiae deletion strains, locus YKL085W, strain MDH1, hits give low values 0.987 | S. cerevisiae deletion strains, locus YKL160W, strain elf1, hits give low values 0.936 | S. cerevisiae deletion strains, locus YKR001C, strain vps1, hits give low values 1.02 | S. cerevisiae deletion strains, locus YKR026C, strain gcn3, hits give low values 1 | S. cerevisiae deletion strains, locus YKR091W, strain srl3, hits give low values 0.99 | S. cerevisiae deletion strains, locus YLL001W, strain dnm1, hits give low values 0.921 | S. cerevisiae deletion strains, locus YLL026W, hits give low values 1 | S. cerevisiae deletion strains, locus YLL041C, strain sdh2, hits give low values 0.991 | S. cerevisiae deletion strains, locus YLR027C, strain aat2, hits give low values 1 | S. cerevisiae deletion strains, locus YLR039C, strain RIC1, hits give low values 1.04 | S. cerevisiae deletion strains, locus YLR058C, strain SHM2, hits give low values 1 | S. cerevisiae deletion strains, locus YLR102C, strain apc9, hits give low values 0.991 | S. cerevisiae deletion strains, locus YLR113W, strain HOG1, hits give low values 0.981 | S. cerevisiae deletion strains, locus YLR221C, strain rsa3, hits give low values 0.976 | S. cerevisiae deletion strains, locus YLR258W, strain gsy2, hits give low values 1.07 | S. cerevisiae deletion strains, locus YLR262C, strain YPT6 (second series), hits give low values 0.967 | S. cerevisiae deletion strains, locus YLR262C, strain YPT6, hits give low values 1.07 | S. cerevisiae deletion strains, locus YLR268W, strain sec22, hits give low values 0.992 | S. cerevisiae deletion strains, locus YLR320W, strain mms22, hits give low values 0.96 | S. cerevisiae deletion strains, locus YLR330W, strain CHS5, hits give low values 1.01 | S. cerevisiae deletion strains, locus YLR342W, strain FKS1 (second series), hits give low values 1.02 | S. cerevisiae deletion strains, locus YLR342W, strain FKS1, hits give low values 0.99 | S. cerevisiae deletion strains, locus YLR357W, strain rsc2, hits give low values 0.988 | S. cerevisiae deletion strains, locus YLR370C, strain arc18, hits give low values 0.991 | S. cerevisiae deletion strains, locus YLR371W, strain rom2, hits give low values 0.987 | S. cerevisiae deletion strains, locus YLR384C, strain iki3, hits give low values 1 | S. cerevisiae deletion strains, locus YLR418C, strain cdc73, hits give low values 0.995 | S. cerevisiae deletion strains, locus YML016C, strain PPZ1, hits give low values 1.01 | S. cerevisiae deletion strains, locus YML032C, strain rad52, hits give low values 0.993 | S. cerevisiae deletion strains, locus YML120C, strain ndi1, hits give low values 0.97 | S. cerevisiae deletion strains, locus YML124C, strain tub3, hits give low values 0.984 | S. cerevisiae deletion strains, locus YMR058W, strain fet3, hits give low values 0.99 | S. cerevisiae deletion strains, locus YMR078C, strain ctf18, hits give low values 0.975 | S. cerevisiae deletion strains, locus YMR125W, strain sto1, hits give low values 0.935 | S. cerevisiae deletion strains, locus YMR129W, hits give low values 0.998 | S. cerevisiae deletion strains, locus YMR205C, strain PFK2, hits give low values 0.946 | S. cerevisiae deletion strains, locus YMR223W, strain ubp8, hits give low values 0.99 | S. cerevisiae deletion strains, locus YMR231W, strain pep5, hits give low values 0.997 | S. cerevisiae deletion strains, locus YMR307W, strain GAS1, hits give low values 1.09 | S. cerevisiae deletion strains, locus YNL067W, strain RPL9B, hits give low values 0.995 | S. cerevisiae deletion strains, locus YNL071W, strain lat1, hits give low values 0.992 | S. cerevisiae deletion strains, locus YNL128W, strain TEP1, hits give low values 1.01 | S. cerevisiae deletion strains, locus YNL153C, strain GIM3, hits give low values 0.991 | S. cerevisiae deletion strains, locus YNL183C, strain NPR1, hits give low values 0.987 | S. cerevisiae deletion strains, locus YNL209W, strain ssb2, hits give low values 0.994 | S. cerevisiae deletion strains, locus YNL233W, strain BNI4, hits give low values 0.989 | S. cerevisiae deletion strains, locus YNL248C, strain rpa49, hits give low values 0.952 | S. cerevisiae deletion strains, locus YNL250W, strain rad50, hits give low values 1 | S. cerevisiae deletion strains, locus YNL271C, strain bni1, hits give low values 0.989 | S. cerevisiae deletion strains, locus YNL298W, strain CLA4, hits give low values 1.01 | S. cerevisiae deletion strains, locus YNL307C, strain MCK1, hits give low values 0.991 | S. cerevisiae deletion strains, locus YNL322C, strain KRE1 (second series), hits give low values 0.991 | S. cerevisiae deletion strains, locus YNR049C, strain mso1, hits give low values 1 | S. cerevisiae deletion strains, locus YNR052C, strain pop2, hits give low values 0.982 | S. cerevisiae deletion strains, locus YOL006C, strain TOP1, hits give low values 0.961 | S. cerevisiae deletion strains, locus YOL012C, strain htz1 1.68 | S. cerevisiae deletion strains, locus YOL147C, strain pex11, hits give low values 0.989 | S. cerevisiae deletion strains, locus YOR001W, strain rrp6, hits give low values 1.05 | S. cerevisiae deletion strains, locus YOR061W, strain CKA2, hits give low values 1.02 | S. cerevisiae deletion strains, locus YOR069W, strain VPS5, hits give low values 1.01 | S. cerevisiae deletion strains, locus YOR070C, strain gyp1, hits give low values 0.999 | S. cerevisiae deletion strains, locus YOR080W, strain dia2, hits give low values 0.999 | S. cerevisiae deletion strains, locus YOR083W, strain WHI5, hits give low values 0.949 | S. cerevisiae deletion strains, locus YOR106W, strain vam3, hits give low values 0.957 | S. cerevisiae deletion strains, locus YOR136W, strain idh2, hits give low values 0.986 | S. cerevisiae deletion strains, locus YOR144C, strain elg1, hits give low values 0.995 | S. cerevisiae deletion strains, locus YOR184W, strain ser1, hits give low values 1.01 | S. cerevisiae deletion strains, locus YOR231W, strain MKK1, hits give low values 1.04 | S. cerevisiae deletion strains, locus YOR265W, strain rbl2, hits give low values 0.994 | S. cerevisiae deletion strains, locus YOR270C, strain vph1, hits give low values 0.964 | S. cerevisiae deletion strains, locus YOR290C, strain snf2, hits give low values 0.945 | S. cerevisiae deletion strains, locus YOR316C, strain cot1, hits give low values 0.985 | S. cerevisiae deletion strains, locus YPL051W, strain arl3, hits give low values 0.98 | S. cerevisiae deletion strains, locus YPL078C, strain atp4, hits give low values 0.936 | S. cerevisiae deletion strains, locus YPL106C, strain sse1, hits give low values 0.981 | S. cerevisiae deletion strains, locus YPL240C, strain hsp82, hits give low values 1.01 | S. cerevisiae deletion strains, locus YPL256C, strain CLN2, hits give low values 0.999 | S. cerevisiae deletion strains, locus YPR119W, strain clb2, hits give low values 0.982 | S. cerevisiae deletion strains, locus YPR141C, strain kar3, hits give low values 0.995 | S. cerevisiae deletion strains, locus YPR163C, strain tif3, hits give low values 0.992 | S. cerevisiae deletion strains, locus YPR167C, strain met16, hits give low values 0.984 | S. cerevisiae deletion strains, strain wtn01, hits give low values 0.979 | S. cerevisiae strains, strain wild type, hits give low values 1.01
